Compound activity from PubChem BioAssay.
proKLK7 act: proKLK7 (human) activation, primary screen | activation, % at 7 µM | purified proKLK7, EDANS-DABCYL substrate fluorescence; 100% is mature enzyme control, 0% vehicle | actives 0.9% (n = 370,000) | AID 652039;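 active means activation above the mean of all tested compounds plus 3 SD, computed per campaign excluding outliers beyond control limits, cut at about 13% in these data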
Target sequence (P49862 whole entry, looked up): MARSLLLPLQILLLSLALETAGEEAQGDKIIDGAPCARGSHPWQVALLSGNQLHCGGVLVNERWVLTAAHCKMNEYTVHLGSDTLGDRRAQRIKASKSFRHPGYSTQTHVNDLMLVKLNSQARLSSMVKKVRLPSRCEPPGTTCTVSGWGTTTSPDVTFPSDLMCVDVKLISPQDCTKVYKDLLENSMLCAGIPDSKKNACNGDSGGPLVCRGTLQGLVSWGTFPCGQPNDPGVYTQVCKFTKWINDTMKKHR
MsrA act: activates bovine MsrA enzyme. AID 602163. purified bovine MsrA, absorbance read-out. actives 0.3% (n = 360,000). activation, % at 10.6 µM; in the data active means activation above about 7.5%;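 further: 0% = vehicle and 100% = reference activator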
SMARCA2 activ: activators of SMARCA2 function. MG213 cells, MMTV-luciferase reporter, dexamethasone, overnight. activation, % at 9.1 µM. actives 1% (n = 370,000). AID 652017; in the data active means activation above about 7.8%;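 further: 0% = vehicle wells and 100% = reference activator wells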
MsrA inh: inhibitors of bovine MsrA | purified bovine MsrA, absorbance read-out | inhibition, % at 15.5 µM | actives 0.75% (n = 360,000); in the data active means inhibition above about 4.5%;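 further: 0% = vehicle wells with enzyme and 100% = reference inhibitor wells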
MsrA act confirm: confirmation of bovine methionine sulfoxide reductase A activators; shares compounds with MsrA act; purified bovine MsrA, absorbance read-out; activation, % at 10.6 µM; actives 12% (n = 1,000); in the data active means activation above about 4%;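 further: enzyme coupled to thioredoxin and thioredoxin reductase with NADPH; 0% = vehicle wells and 100% = reference activator wells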
The depositor's hits bear a star; . = no result given. An excerpt weighted towards active compounds, which were near 2.8% of everything screened.

SMILES	proKLK7 act	MsrA act	SMARCA2 activ	MsrA inh	MsrA act confirm
Cc1cccc(C)c1OCC(=O)NNC(=O)CNC(=O)c1ccc(OC(F)F)cc1	0	8.1*	-2	-1	-1
CCCn1c(N)c(N(CCOC)C(=O)c2ccc(N3CCCC3=O)cc2)c(=O)[nH]c1=O	0	7.9*	1	-1	1
C/C(CC(=O)Nc1ccc(Cl)cc1Cl)=N\NC(=O)c1ccco1	0	8.4*	5	0	0
CC1CCN(CCCNC(=O)c2cn(C)c3ccc(S(=O)(=O)N4CCCC4)cc3c2=O)CC1	0	7.9*	-2	3	0
O=C1CCC(C(=O)N2CCCC2)CN1Cc1cccc(C(F)(F)F)c1 (configuration not stated)	-1	9.8*	-1	-1	2
COC(=O)[C@]12C[C@H](CC(=O)N3CCCC3)C(=O)N(Cc3ccco3)C1=C[C@H](COCc1ccccc1)O[C@@H]2C	1	.	-3	.	.
CN(Cc1ccccc1N1CCCC1)C(=O)c1cc2cc(Cl)ccc2o1	-1	-3	3	0	.
CCOP(=O)(c1ccc(N(C)C)cc1)C(O)c1ccccc1 (configuration not stated)	0	-3	-6	-1	.
CC(C)CC1NC(C(=O)O)Cc2c1[nH]c1ccccc21 (configuration not stated)	7	-3	-2	0	.
CSc1ccc(C=Nn2c(-c3cc(C)[nH]n3)n[nH]c2=S)cc1	0	.	-6	.	.
Cc1ccc(Cn2cc(CN3[C@@H](CC(C)C)COc4cccc(F)c4S3(=O)=O)nn2)cc1	0	.	0	.	.
Cc1nnc(N/N=C\c2ccc(-c3ccccc3[N+](=O)[O-])o2)n1N	0	17*	-2	2	-6
O=S(=O)(Nc1ccccc1Cl)c1ccc(NS(=O)(=O)c2cccs2)cc1	0	7.7*	-2	-1	0
Cc1ccc(S(=O)(=O)N2CCOCC2)cc1NC(=O)CSc1nnc(NC2CC2)s1	0	0	-3	4	.
COc1ccc(S(=O)(=O)N2CCC(C(=O)N3CCOCC3)CC2)cc1Cl	0	8.0*	5	0	-3
N#CCSc1nc(-c2ccccc2)cs1	0	-6	3	0	.
COc1cccc2c3cccc(OC)c3c3[nH]cnc3c12	0	-2	-1	2	.
Cc1oc2c(O)c(O)ccc2c(=O)c1-c1ccc(Cl)cc1	1	-6	3	-1	.
CCN(CC)S(=O)(=O)c1ccc(N2CCCCC2)c(NC(=O)/C=C/c2ccc(OC)c(OC)c2)c1	-26	15*	-2	2	3
COc1cccc2c1oc1c(SCc3nc4ccccc4[nH]3)nc(C)nc12	-3	-1	1	0	.
Cc1ccc2nc(-c3ccc(N)cc3)sc2c1	11	-5	3	0	.
CN(C)S(=O)(=O)c1cccc(-n2sc3ccccc3c2=O)c1	0	7.7*	3	-1	8.9*
CCCCN1C(=O)Cc2c1nc(N)c1c(N)nc(N(CCC)CCC)c(C#N)c21	-1	-10	-1	0	.
Cc1ccc(Cn2nnc3c(=O)[nH]c(C4CCN(C(=O)Cc5cccs5)CC4)nc32)cc1	0	7.7*	-3	0	0
COc1ccc(F)cc1S(=O)(=O)N1CCc2ccccc2C1	0	1	-6	0	.
SMILES	proKLK7 act	MsrA act	SMARCA2 activ	MsrA inh	MsrA act confirm
COc1cc2c(cc1OC)C(c1ccc(Cl)cc1)=NCC2	2	-4	-2	-1	.
COc1ccc(S(=O)(=O)NCc2cccnc2)cc1NC(=O)c1ccccc1C	-1	-2	-2	1	.
O=c1cc(/N=C/c2coc3cc(Br)ccc3c2=O)[nH]c(=S)[nH]1	0	-2	-2	4	.
O=C(c1cccc([N+](=O)[O-])c1)c1cc2ccccc2o1	0	8.8*	0	1	0
O=C(COC(=O)c1cc(F)cc(F)c1)Nc1cccnc1Cl	1	9.1*	4	-1	-4
Cc1ccccc1C(=O)N[C@@H](Cc1cccnc1)C(=O)N1CCC[C@H]1C(=O)NC1CCCC1	0	.	-3	1	.
COc1ccc(OC)c(CN(CC(C)C)S(=O)(=O)c2ccccc2Br)c1	1	.	-2	0	.
O=C(c1cc(C2CC2)on1)N(C1CCCCC1)C1CCOCC1	1	.	-2	.	.
CCOC(=O)N1CCN(C(=O)c2ccc3nc4ccc(Cl)cc4c(=O)n3c2)CC1	-4	-2	-3	1	.
COc1cccc(NC(=O)C(C)OC(=O)c2n[nH]c3ccccc23)c1 (configuration not stated)	1	16*	-1	-1	0
O=C(c1cncnc1)N1CCC(n2nnc3ncccc32)CC1	0	.	-3	.	.
O=c1[nH][nH]c2c1[C@H](CCc1cccc(Cl)c1)O[C@H](CCc1ccccc1)C2	0	-1	-2	-1	.
Nn1c(SCC(=O)NC2CCCc3ccccc32)nnc1-c1cccs1 (configuration not stated)	0	8.7*	-1	1	0
C1CCCC(NC2=NCCO2)CCC1	.	9.5*	.	.	0
COc1cc(OC)c2c(=O)cc(-c3ccccc3)oc2c1	7	-4	0	0	.
O=c1oc(-c2ccccc2[N+](=O)[O-])nc2ccccc12	0	-4	1	0	.
Cn1c(Oc2ccncc2)nc2cc(-c3ccsc3)sc2c1=O	0	15*	1	3	-2
CC1(C(=O)NCc2ccc3c(c2)OCO3)CCN1Cc1csc2ccccc12 (configuration not stated)	0	3	-2	-1	.
Cc1cccc(OCC(=O)Nc2ccc3c(C)cc(=O)oc3c2)c1	1	-11	-1	2	.
CC1=C(C(N)=O)C(c2ccc(Cl)c(Cl)c2)n2ncnc2N1 (configuration not stated)	0	7.9*	-2	0	-1
COc1ccc(N2N=NN(C(C)C)C2=C(Cl)c2nnnn2-c2ccc(OC)cc2)cc1	-1	-1	2	-1	.
O=C(C1CCN(S(=O)(=O)N2CCOCC2)CC1)N1CCN(c2ccccc2)CC1	0	10*	-1	0	-2
COCCN1C(=O)c2cc(C(=O)Nc3ccc(OC)c(OC)c3)ccc2C1Nc1ccc(OC)c(OC)c1 (configuration not stated)	1	12*	-1	2	-1
